Source: PubChem (National Center for Advancing Translational Sciences (NCATS))
Many of the other results were omitted from the sample, so hits are more common in it than they were.
Pf Dd2 growth = qHTS Primary assay for Inhibitors of Plasmodium falciparum Dd2 growth in vitro; Potency, µM (doses to about 28.9 µM), without a hit: at the highest dose activity, negative = inhibition, usual class: inhibitors; P. falciparum Dd2 growth, SYBR Green, 72 h; hit rate 4.3% among 120,000; active = well fitted inhibition curve with a large enough effect;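 note: plate controls were DMSO vehicle for no effect and reference drug for full effect; nearly all actives have a fitted effect of over 65% in size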
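Readout: SYBR Green fluorescence, 485 nm excitation, 535 nm emission, after ~16 h lysis at 37C. Before that, Dd2-infected red cells (2.5% hematocrit) grew 72 h with compound, 29 uM top final concentration.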
* hit, by the source's call; i = inactive; [ ] = dose if it differs, or a comment. Potency is the fitted concentration of half-maximal effect.

SMILES | Pf Dd2 growth
CCOC(=O)c1ccccc1NC(=O)NC(C)c1c(-n2cccc2)sc(C)c1C (stereo not drawn) | 11µM*
COc1cc(F)c(CN2CC[C@@](O)(C3CC3)[C@H](C)C2)cc1OC | i
Cc1ccccc1Nc1c2c(nc3nncn13)CCC2 | -10%
c1ccc(-c2noc(CCNC3CCC4(CCNCC4)CC3)n2)nc1 | -2%
CC(C)c1ccc(CC(=O)N2CCCc3ncc(C(=O)N(C)c4ccccc4)cc32)cc1 | i
CC(C)(C)OC(=O)N1CCC(c2c(C(=O)NCc3cccc(Cl)c3)cnn2-c2ccc(F)cc2)CC1 | 11µM*
COc1cncc(CN2CC[C@@H]3OCC(=O)N(Cc4ccccc4)[C@H]3CC2)c1 | -9%[44.1 µM]
Cc1cc(C)c2oc(-c3ccc(NC(=O)c4cc(Br)ccc4Cl)cc3)nc2c1 | 10µM*
N#Cc1ccc(CN2CCC3(Cc4ccccc4CNC3=O)C2)cc1 (stereo not drawn) | 5%
Cc1cc(C(=O)N2CCC3(CC(=O)NC3=O)C2)c(-c2ccccc2)o1 (stereo not drawn) | 7%
O=C(CC1CCCC1)NCC1CCCCC(=O)N1 (stereo not drawn) | -4%
O=C([C@@H]1C[C@H](F)CN1S(=O)(=O)Cc1ccc(Cl)cc1)N1CCCCC1 | 32%
CN1C(=O)c2cccn2CC1CNS(=O)(=O)Cc1ccccc1F (stereo not drawn) | 16%
COc1cc(C2CC(=O)N(Cc3ccc(F)cc3)c3ccccc3S2)cc(OC)c1OC (stereo not drawn) | 1.1µM*
Cc1noc([C@@H]2CN(C(=O)Cc3cccc4ccccc34)C[C@H]2CO)n1 | -18%
Cc1ccc(Cl)cc1N1CCN(C(=O)CCC(=O)Nc2ccc3nc(N4CCC(C)CC4)cc(C)c3c2)CC1 | 3.5µM*
Cc1noc([C@@H]2CC(F)(F)CN2C(=O)c2cocn2)n1 | 41%
O=C(O)Cn1nc(C2CC2)nc1CCCN1CCCC1=O | -2%
COc1cc(C)c2c(c1C)C[C@H](C(C)C(=O)N1CCSCC1)CC2 (stereo partly drawn) | -25%[44.1 µM]
COCc1nc(CCNC(=O)c2ccc(OC)nc2)no1 | 5%
O=C(c1cnccn1)N1C[C@@H]2OCC(=O)N(Cc3ccccc3)[C@@H]2C1 | 23%[44.1 µM]
CCOc1ccc(C(=O)N2CCC[C@H]2c2nc(-c3ccc(OC)cc3)no2)cc1OCC | i
COc1ccc(CN[C@@H]2C=C[C@@H](c3c(C)nn(-c4ccccc4)c3C)C2)cc1 | 6.3µM*
COc1ccc(C2Cn3nnc(C(=O)N4CCC(C(=O)NCc5ccccc5)CC4)c3CO2)cc1 (stereo not drawn) | 5%
COCCn1c(Cn2nc3n(c2=O)CCCCC3)nnc1C1CC(N)C1 (stereo not drawn) | -15%
SMILES | Pf Dd2 growth
Cc1ccccc1Nc1nnc(-c2ccc(C)c(S(=O)(=O)NCC3CCCO3)c2)c2ccccc12 (stereo not drawn) | 5.6µM*
Cc1ccc(-n2nc(C)c([C@@H]3C=C[C@@H](NC(=O)NC4CCCCC4)C3)c2C)cc1Cl | -19%[44.1 µM]
O=C(NCc1ccc(F)cc1Cl)C1CCN(C(=O)c2ncn3c2COC(c2ccccc2)C3)CC1 (stereo not drawn) | i
CCNC(=O)N[C@H]1CO[C@H]2[C@@H]1OC[C@@H]2n1nnnc1Oc1ccccc1 | 30%[44.1 µM]
CCOC(=O)CCNC(=O)N1CCC(OC2CCN(Cc3ccccc3)CC2)CC1 | 37%
Clc1ccccc1CSc1nc(NCCc2ccccc2)c2ccccc2n1 | 11µM*
COc1ccc(NC(=O)C(=O)NCCc2ccccc2)cc1OC | 28%
Cc1ccc(NCc2cccn2-c2nnc(N3CCC(C(=O)NC(C)C)CC3)s2)cc1 | i
Cc1cccc(CNCc2ccccc2OCC(O)CN2CCSCC2)c1 (stereo not drawn) | 1.6µM*
CS(=O)(=O)N1CCCN(S(=O)(=O)c2ccccc2)CCC(=O)NCC1 | -19%
COc1ccc(OC)c(NC(=O)c2ccc3c(Cl)c4c(nc3c2)CCCC4)c1 | -5%
CCOC(=O)c1cccc(Nc2nc(-c3ccccc3)no2)c1 | -7%
Cc1c(O)cccc1C(=O)N1CCCN(Cc2ccc(F)cc2)C(C(C)C)C1 (stereo not drawn) | 4µM*
CCOc1ccc(C2c3[nH]c4ccccc4c3CCN2C(=O)CCC2CCCC2)cc1 (stereo not drawn) | -10%
Cc1ccc(CN2CCC3(CC2)Cc2ccccc2NC3=O)cc1 | 4.5µM*
CN1CCCC1c1nc(C2CN(C(=O)c3cnccn3)C2)no1 (stereo not drawn) | i
CCn1nc(-c2ccccc2SC)nc1N(C)C | 3%
COC(=O)c1c(NC(=O)c2c(OC)cccc2OC)sc2c1CCCC2 | 18%
Cc1cc(C(=O)N2CC(c3nnc(-c4ccncc4)o3)C3(CCOCC3)C2)n(C)n1 (stereo not drawn) | -1%
CCn1nccc1C(=O)N1C[C@@H](Oc2ccccc2)C[C@@H]1C(=O)NC | 7%
Cc1cnc(C(=O)N[C@@H]2CN(c3ccncn3)C[C@H]2CN(C)C)cn1 | i
O=C(NCc1ccco1)[C@@H]1Cc2nc[nH]c2CN1Cc1ccc(C(F)(F)F)cc1 | -9%[44.1 µM]
COc1ccc2c(CNCCc3cccs3)c(C(=O)O)n(Cc3ccccc3)c2c1 | -4%
CCOc1cc(=O)n2c(c1C(=O)Nc1cc(OC)ccc1OC)CCCC2 | 12%
Cc1cccc(N2CCN(C(=O)c3ccc4c(Cl)c5c(nc4c3)CCCC5)CC2)c1C | 11µM*
SMILES | Pf Dd2 growth
O=C(c1noc2c1CCCC2)N1CCOc2ccc(CN3CCN(c4ccccn4)CC3)cc2C1 | -17%
COc1ccc(CC(=O)N2CCOC[C@H](Oc3ccc(OC)cc3)C2)cc1 | -9%[44.1 µM]
CCN(Cc1ccccc1)S(=O)(=O)c1ccc2[nH]c3c(c2c1)CCCCC3 | 13µM*
CC1CN2CC(O)CC2CN1 (stereo not drawn) | 15%[76.6 µM]
c1ccc(-n2cnnc2CC2CCNCC2)cc1 | -5%
O=[S+]([O-])(c1cccs1)N1CCCC2(CC(c3ccccn3)=NO2)C1 (stereo not drawn) | 1%
COc1ccccc1CC(=O)N1CCCc2ncc(C(=O)N3CCC(OC)CC3)cc21 | 1%[44.1 µM]
Cc1cccc(CN2C(=O)c3ccccc3S(=O)(=O)c3ccc(C(=O)NCCC4=CCCCC4)cc32)c1 | -13%
COc1ccc(CN2CCC3(CC(C)=NO3)C2)cc1 (stereo not drawn) | -12%[44.1 µM]
Cc1ccc(CNC(=O)N2CCC(Cn3c(C)cnc3C3CCOCC3)CC2)cc1 | -24%
COc1ccccc1-c1nc2c(c(SCc3cccc(Cl)c3)n1)Cc1c(CO)cnc(C)c1O2 | 2.5µM*
O=C(O)CN1CCC[C@]2(C(=O)O)CN(Cc3cccc(O)c3)CC[C@@H]12 | -5%
COc1ccc(CN2CCC3(CC2)CC(c2cccc(C(F)(F)F)c2)=NO3)cc1 | -23%
CCn1cc(S(=O)(=O)N2CC(Oc3ccc(-c4nc(C)no4)cc3)C2)cn1 | i[5.79 µM]
CCCn1cc(S(=O)(=O)c2ccccc2)c(=O)c2cc(F)c(N3CCCCCC3)cc21 | 11µM*
COc1ccc(NC(=O)c2c(NC(=O)c3ccc(Br)cc3)sc3c2CCCC3)cc1 | -9%
O=C(NCC(F)F)c1cc(Br)cn2ccnc12 | -12%[44.1 µM]
O=C1[C@@H]2C[C@@H](CN2Cc2nccs2)Oc2ccccc2N1CC1CC1 | i
COc1ccccc1C(=O)N1CCC2(CC1)CC(OC)CCO2 (stereo not drawn) | i
